# Screens deposited in PubChem BioAssay by Paczesny and Yang Labs, IUPUI and University of Michigan.
# Many of the other results were omitted from the sample, so hits are more common in it than they were.
# ST2 inh: blocks human ST2 binding to IL-33; Q01638; AlphaLISA ST2-Fc/biotin-IL-33 interaction, 1 h; inhibition, % for hits at 17 µM; hit rate 2.3% among 78,000; AID 1259354; in the data active = inhibition above about 30%
# Target sequence (Q01638 whole entry, looked up): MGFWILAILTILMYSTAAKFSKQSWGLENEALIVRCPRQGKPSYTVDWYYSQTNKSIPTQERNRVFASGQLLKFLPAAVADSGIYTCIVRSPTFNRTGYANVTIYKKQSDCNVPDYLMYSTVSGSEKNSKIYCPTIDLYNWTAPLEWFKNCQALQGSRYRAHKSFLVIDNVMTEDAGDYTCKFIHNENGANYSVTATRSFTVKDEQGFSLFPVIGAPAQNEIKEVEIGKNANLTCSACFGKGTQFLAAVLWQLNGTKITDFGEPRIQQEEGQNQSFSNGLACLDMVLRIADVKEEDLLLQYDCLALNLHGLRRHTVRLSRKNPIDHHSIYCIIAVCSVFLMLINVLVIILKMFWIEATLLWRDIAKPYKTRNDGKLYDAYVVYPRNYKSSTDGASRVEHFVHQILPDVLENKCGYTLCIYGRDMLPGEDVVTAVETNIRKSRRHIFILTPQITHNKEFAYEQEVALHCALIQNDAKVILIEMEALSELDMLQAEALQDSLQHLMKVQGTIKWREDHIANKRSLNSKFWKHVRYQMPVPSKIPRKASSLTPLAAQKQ
# Numbers stand for hits; i = inactive.
SMILES,ST2 inh
COC(=O)c1ccc2c(=O)n(CCc3ccccc3)c(=O)[nH]c2c1,i
OC1(c2ccccc2)CCN(c2nccc(CCC(F)(F)F)n2)C1 (stereo not drawn),i
O=C(CCS(=O)(=O)c1ccc(Br)s1)Nc1cccc2c1CCCC2,i
COC(=O)c1ccc(C2C(C#N)=C(N)Oc3n[nH]c(-c4ccc5ccccc5c4)c32)cc1 (stereo not drawn),i
CC1=CC(C)(C)Nc2ccc(OC(=O)c3ccc4c(c3)OCO4)cc21,30.0%
O=C(COc1ccc(C(=O)N2C[C@@H]3CC[C@H]2C3)cc1)N1CCCCC1,i
O=C(NC1CCCc2ccccc21)c1cc(=O)[nH]c2ccc(S(=O)(=O)N3CCCC3)cc12 (stereo not drawn),i
CCOc1ccc(C(=O)Nc2cccc(OCc3cc(=O)n4cc(Cl)ccc4n3)c2)cc1,31%
Nc1ccc(Nc2ccccc2)c(Cl)c1,44.0%
Cc1ccc(Cl)cc1N1CCN(Cc2nc3c(c(=O)[nH]c(=O)n3C)n2CC(N)=O)CC1,i
N#Cc1c(-c2ccccc2)cc(-c2cccs2)nc1Br,i
COc1ccc(C2SCCN2S(=O)(=O)c2cccc(C(F)(F)F)c2)cc1[N+](=O)[O-] (stereo not drawn),i
Cc1ccc(C(=O)N2CCc3ccccc32)o1,i
O=C(COc1cccnc1)NCc1cccnc1N1CCc2ccccc2C1,i
COc1ccc(-c2nnc(NC(=O)Nc3ccc(C)c(C)c3)s2)cc1OC,i
COc1ccc(NS(=O)(=O)c2cccc(C(=O)Nc3ccccc3C(=O)O)c2)cc1,i
O=[N+]([O-])c1ccc(/C=C/c2ccc3ccccc3n2)o1,67%
O=[N+]([O-])c1cc(C(F)(F)F)ccc1N1CCN(S(=O)(=O)c2ccccc2)CC1,i
Fc1ccc(NC2CCCN(Cc3cccc4ncccc34)C2)cc1 (stereo not drawn),i
CCCCC(C(=O)O)N1C(=O)C2C3C=CC(C4CC34)C2C1=O (stereo not drawn),i
O=C(O)c1[nH]c2ccccc2c1CC(=O)N1CCN(c2cccc(Cl)c2)CC1,i
Cc1ccc(Cl)cc1NC(=O)CN1CCN(Cc2ccccc2F)S1(=O)=O,97%
CN1CCN(c2nc(-c3cccs3)cc(C(F)(F)F)n2)CC1,i
O=c1c(C=NCCCO)c(CSc2ccc(Cl)cc2)[nH]n1-c1nc2ccccc2s1,i
COC(=O)C1C(=O)C2=C(CC1C)NC(C)=C(C(=O)OC1CCCCC1)C2c1ccc(C)s1 (stereo not drawn),i
SMILES,ST2 inh
Cc1cc(C)n(C(=O)Cc2cccc3ccccc23)n1,i
Cc1cccc(C)c1OCC(=O)Nc1ccc(-c2nnc(-c3ccco3)o2)cc1,i
COc1cccc(N2C(=O)CC(Nc3ccc(N4CCOCC4)cc3)C2=O)c1 (stereo not drawn),47.0%
O=C(Nc1cc(Cl)cc(Cl)c1)c1cnc2n(c1=O)CCS2,i
N#C/C(=C\c1ccco1)c1nc(-c2cc3cc(Br)ccc3oc2=O)cs1,i
O=C(CCS(=O)(=O)c1ccc(Br)s1)Nc1ccccc1Cl,i
CCN1C(=O)/C(=C2/Sc3ccc(OC)cc3N2C)SC1=Nc1ccc(C(C)=O)cc1,i
Cc1ccc(-c2cc(C(F)F)nc(N3CCCC3)n2)cc1,i
O=S(=O)(c1cccnc1)N1CCCC(N2CCN(Cc3ccc4c(c3)OCO4)CC2)C1 (stereo not drawn),i
O=C(NCCSc1c(-c2ccc(Br)cc2)[nH]c2ccccc12)c1ccco1,i
CCOc1cc(/C=C2/NC(=O)NC2=O)ccc1OCc1ccccc1C#N,i
CC12CC(=O)[C@@](C)(C1)[C@@H]1C(=O)N(c3ccc(O)cc3)C(=O)C12 (stereo partly drawn),i
COc1ccc2cc3cc(C(=O)NCCN(C)Cc4ccccc4)oc3nc2c1,i
CCS(=O)(=O)N1CCN(c2cc(-c3cccc(C)c3)ncn2)CC1,i
Cc1ccc(/C=C2\N=C(c3ccccc3C)OC2=O)o1,65%
Cc1ccccc1-n1nc([N+](=O)[O-])c(=NCc2ccc3c(c2)OCO3)n1O,i
CC1=C[C@@H](CN2CCN(c3ccccn3)CC2)[C@H](C(C)C)C[C@H]1Cc1nnc(-c2ccccc2F)o1,i
CN1CCN(C(=O)CN(c2ccccc2F)S(C)(=O)=O)CC1,i
N#CSC(C#N)Cc1cccc(Cl)c1 (stereo not drawn),34%
O=C(N[C@H]1CCCCNC1=O)c1ccccc1OC1CCN(Cc2ccccn2)CC1,i
CC(=O)Sc1nc(O)c(C=C2C=c3ccc(C)cc3=NC2=O)[nH]1,31%
Cc1ccc2c(C)c(C(=O)N3CCC(c4ccncc4)CC3)oc2c1C,i
CCOc1ccccc1/C=C1/SC(=O)NC1=O,i
O=C(c1cccc(F)c1)N1CCN(c2ccc([N+](=O)[O-])c(NCc3ccccc3)c2)CC1,36%
CCCCOc1ccc(OCCCC)c2c1nc(-c1ccccc1NC)c(=O)n2C,69.0%
SMILES,ST2 inh
COc1cc(-c2nc(C=C3C(C)=Nc4ccccc43)c(O)o2)cc(OC)c1OC,34%
O=S(=O)(c1cccc2nsnc12)N1CCC(n2c(Cc3ccccc3)nc3cccnc32)CC1,97.0%
CCc1ccc(CN2CCCC(CO)C2)cc1 (stereo not drawn),i
O=c1c2ccccc2nc(/C=C/c2ccc3c(c2)OCO3)n1-c1ccc([N+](=O)[O-])cc1,i
CC1CCN(Cc2ccc(C(=O)N3CCCC(O)(CO)CC3)o2)CC1 (stereo not drawn),i
CCOC(=O)C1(CC2CCCCO2)CCN(Cc2ccc(F)cc2Cl)CC1 (stereo not drawn),i
N#C/C(=C\c1ccc(-c2cccc(C(F)(F)F)c2)o1)C(=O)O,i
C#CCOc1ccc(C2C(C#N)=C(N)Oc3cc(O)ccc32)cc1OC (stereo not drawn),i
CN1CCN(CCCNC(=O)c2cn(C)c(=O)c3c2c2ccccc2n3C)CC1,i
COc1ccc(N2C(=O)CN(C(=O)c3cccc(Cn4nc(C)cc4C)c3)CC23CCCC3)cc1,i
CC(=O)N(CN1C(=O)CCC1=O)c1cccc(Cl)c1,i
CCOc1ccc(-c2nc3s/c(=C\c4ccc(OC)cc4)c(=O)n3n2)cc1,i
O=C(O)c1cccc(N2C(=O)C3C4C=CC(O4)C3C2=O)c1 (stereo not drawn),i
COc1cccc(/C=C2/SC(=Nc3ccccc3Cl)NC2=O)c1OC,31.0%
COc1ccc(/C=C(\C#N)c2nc(-c3cccc([N+](=O)[O-])c3)cs2)cc1O,35%
Cc1ccccc1C(=O)Nc1sc2c(c1C(=O)N(C)C)CCCC2,i
COc1ccc2c(c1)OC1c3ccc(OC)cc3OCC21 (stereo not drawn),i
COc1cccc2cc(C(=O)NC(C)=O)c(=Nc3ccc(C(F)(F)F)cc3)oc12,i
COc1ccc(C(C)N(C)C(=O)C(c2ccccc2)c2ccccc2)cc1OC (stereo not drawn),i
Cc1ccc2nc(N=C(N)NC(=O)Cc3ccc(Cl)cc3)nc(C)c2c1,30%
COc1ccc(C(=O)O/N=C2\c3ccccc3-c3nc4ccccc4nc32)cc1,i
c1ccc(CCc2noc(CN3CCOCC3)n2)cc1,i
COc1ccc(C(=O)NC[C@H]2O[C@@H](CO)[C@@H](O)[C@H]2N2CCN(c3cccc(C(F)(F)F)c3)CC2)cc1,i
O=C1CC2(CCCCC2)Oc2ccc(O)cc21,i
